Each structure is given as a SMILES string. Screen size: about 310,000 compounds; about 14,000 (4.5%) showed an effect of 50% or more. Effects have a minus sign here. Only a selection was taken, and strong results are over-represented in it overall.
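Further: peak tail current of the secondary pulse compared with the same well before compound.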

human ether-à-go-go-related gene (hERG) potassium channel, sequence (Q12809 whole entry, looked up): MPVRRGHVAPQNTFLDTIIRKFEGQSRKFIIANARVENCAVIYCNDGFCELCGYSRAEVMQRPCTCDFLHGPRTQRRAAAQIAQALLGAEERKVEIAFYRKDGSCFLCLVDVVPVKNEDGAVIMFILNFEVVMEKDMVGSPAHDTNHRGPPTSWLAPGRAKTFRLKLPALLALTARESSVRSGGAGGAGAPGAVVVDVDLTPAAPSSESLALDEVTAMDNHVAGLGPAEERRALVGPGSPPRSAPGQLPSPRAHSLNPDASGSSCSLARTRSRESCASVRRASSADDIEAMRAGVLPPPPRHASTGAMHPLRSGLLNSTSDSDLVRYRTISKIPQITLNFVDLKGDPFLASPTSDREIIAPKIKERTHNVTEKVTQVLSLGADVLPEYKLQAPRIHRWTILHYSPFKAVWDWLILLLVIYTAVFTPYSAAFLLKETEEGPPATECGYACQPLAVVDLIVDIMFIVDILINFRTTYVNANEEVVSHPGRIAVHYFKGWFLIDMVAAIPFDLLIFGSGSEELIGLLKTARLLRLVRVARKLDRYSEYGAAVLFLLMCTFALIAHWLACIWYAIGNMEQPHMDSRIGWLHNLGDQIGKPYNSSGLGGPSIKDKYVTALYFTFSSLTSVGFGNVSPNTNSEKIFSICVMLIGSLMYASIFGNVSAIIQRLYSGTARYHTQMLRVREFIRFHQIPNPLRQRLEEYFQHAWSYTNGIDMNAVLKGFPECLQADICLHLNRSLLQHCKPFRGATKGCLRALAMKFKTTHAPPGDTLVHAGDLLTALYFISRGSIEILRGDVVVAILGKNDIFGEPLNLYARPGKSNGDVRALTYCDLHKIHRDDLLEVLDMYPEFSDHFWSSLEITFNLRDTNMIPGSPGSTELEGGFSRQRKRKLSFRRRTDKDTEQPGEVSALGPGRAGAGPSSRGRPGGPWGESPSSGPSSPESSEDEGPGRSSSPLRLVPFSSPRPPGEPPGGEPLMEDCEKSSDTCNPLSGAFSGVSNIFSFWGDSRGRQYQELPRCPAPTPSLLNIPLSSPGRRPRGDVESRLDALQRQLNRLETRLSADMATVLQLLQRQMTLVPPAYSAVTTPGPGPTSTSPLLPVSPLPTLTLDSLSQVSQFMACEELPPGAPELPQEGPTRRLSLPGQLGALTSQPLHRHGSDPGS

The test has as its target human ether-à-go-go-related gene (hERG) potassium channel (human, UniProt Q12809). As to the kind of experiment: primary screen, population patch clamp on CHO cells stably expressing hERG; higher = less effect of the substance.
Turning to `Nc1cccc(-c2cc3ccccc3oc2=O)c1`, the “hERG current change (%, negative = inhibition) at 10uM” value is recorded as 6.38%. The same measure for `CCN1C(=O)/C(=C/N(C)c2ccccc2)OC1=S`: -8.25%; for `COc1ccc(C2CC(=O)N(c3ccccc3)C3=C2C(=O)CCC3)cc1` (centres unmarked): 13.1%. As to `CCc1c(C)c(C#N)c2nc3ccccc3n2c1Nc1c(C)n(C)n(-c2ccccc2)c1=O`, the “hERG current change (%, negative = inhibition) at 10uM” value amounted to -5.49%. The same measure for `O=C(COC(=O)c1ccc(Cl)nc1)NC1CCCCCC1`: -5.25%. Under `OC(CNCC1(N2CCCCC2)CCCCC1)COc1ccc(Cl)cc1Cl` (centres unmarked) stands -73.7%. Under `O=C(CS(=O)(=O)c1c[nH]c2ccccc12)Nc1ccc(F)cc1` stands -21.8%; under `O=C1Nc2cc(C(=O)NCCCN3CCCC3)ccc2S/C1=C/c1ccccc1F`, -69.5%; under `Cc1cc(C)c2nc(C(F)(F)F)c(C#N)c(N)c2c1`, 17.4%. Regarding `COc1ccc2sc(N(CCCN(C)C)C(=O)c3ccc(S(=O)(=O)N4CCc5ccccc5C4)cc3)nc2c1.Cl`, the “hERG current change (%, negative = inhibition) at 10uM” value was -6.59%.

Take `CN(C)C(=O)c1nc2ccc(Cl)cn2c1CN1CCCC(OCc2ccccc2)C1` (centres unmarked): the “hERG current change (%, negative = inhibition) at 10uM” value is on record as -36.2%.

Regarding `CCOC(=O)c1c(-c2ccccc2)csc1NC(=O)c1ccc(S(=O)(=O)N2CCOCC2)cc1`, the “hERG current change (%, negative = inhibition) at 10uM” value was 9.29%. Under `O=C(COc1ccc(Cl)cc1Cl)Nc1ccc(CN2CCOCC2)cc1` stands 15.4%; under `CCOC(=O)C1CCCN(CCC(=O)Nc2cc(C)ccc2C)C1.Cl` (centres unmarked), -67.2%; under `Cc1ccc(S(=O)(=O)N2CCCC2C(=O)N(C)Cc2cccs2)cc1` (centres unmarked), -19.9%. Under `COc1ccc(NC(=O)C(=O)NCCN2CCN(C(=O)c3cccc(Br)c3)CC2)cc1` stands -31%; under `CSCC[C@H](NC(=O)OC(C)(C)C)c1nnc(SCc2ccccc2)o1`, -51.3%; under `Cc1ccccc1OCC(=O)Nc1ccc(N2CCN(C)CC2)c(Cl)c1`, -68.8%.

For `Cc1[nH]c(=O)[nH]c1C(=O)CCCCC(=O)O`, the “hERG current change (%, negative = inhibition) at 10uM” value was -57.7%. Take `Cc1cc(/C=C2\SC(=Nc3ccc(N4CCOCC4)cc3)N(C)C2=O)c(C)n1-c1cccnc1`: the “hERG current change (%, negative = inhibition) at 10uM” value is on record as 11.3%.

In the case of `Cc1nnc2ccc(N3CCN(c4ccccn4)CC3)nn12`, the “hERG current change (%, negative = inhibition) at 10uM” value was -57%.

Take `COc1ccc(-c2[nH]ncc2/C=N\NC(=O)c2ccc(C(C)(C)C)cc2)cc1OC`: the “hERG current change (%, negative = inhibition) at 10uM” value was -9.5%. Under `CN(Cc1ccc(F)cc1)C(=O)c1cccc(OCc2ccccc2)c1` stands -16.9%. Take `CSc1ccccc1OCc1cc(C(=O)NCc2csc(C(C)C)n2)no1`: the “hERG current change (%, negative = inhibition) at 10uM” value is on record as -9.57%. Under `COc1ccc(OCCCN2CCCC(C)C2)cc1` (centres unmarked) stands -32%. The same measure for `NC(=O)c1cc(C(N)=O)nc(Cl)n1`: 16.1%; for `N#Cc1ccc(C2=CC(=O)C[C@H](c3ccc(F)cc3)C2)cc1`: -72.1%. On to `CC1CC(C)CN(S(=O)(=O)c2cccc3nsnc23)C1` (centres unmarked), for which the “hERG current change (%, negative = inhibition) at 10uM” value came out at 4.61%. Consider `O=C(c1ccccc1)c1c2c(cc3sc4ccccc4[n+]13)-c1cccc3cccc-2c13.[Br-]`, for which the “hERG current change (%, negative = inhibition) at 10uM” value was -76.8%. Under `COc1ccc(C(=O)N/N=C/c2ccc(OC)c(CN3CCCc4ccccc43)c2)cc1` stands -11.9%; under `COc1ccc(/C=N/Nc2ccccn2)c(OC)c1OC`, 3.27%. The same measure for `Cn1cccc1C(=O)NC(=O)COC(=O)c1ccccc1O`: -6.93%. Under `CCOC(=O)C1(CCOc2ccccc2)CCN(Cc2ccc(C#CCCO)cc2)CC1` stands -53.3%. As to `COc1ccccc1N1CCN(S(=O)(=O)/C=C/c2ccccc2)CC1`, the “hERG current change (%, negative = inhibition) at 10uM” value is -11.3%. For `CCNC(=S)N1CCN(CCN=CC2=C(O)CC(c3ccco3)CC2=O)CC1` (centres unmarked), the “hERG current change (%, negative = inhibition) at 10uM” value is listed as 0.166%. As for `Cc1cccc(C)c1NC(=O)c1ccc(-n2cnnn2)cc1`, the “hERG current change (%, negative = inhibition) at 10uM” value is -44.2%. `Cc1ccccc1NC(=O)c1ccccc1O`: the “hERG current change (%, negative = inhibition) at 10uM” value is on record as 9.03%.

`O=C(Nc1cccc(Cl)c1N1CCOCC1)c1cc([N+](=O)[O-])ccc1N1CCOCC1`: the “hERG current change (%, negative = inhibition) at 10uM” value was -21.1%. The same measure for `C=CCn1c(SCC(=O)c2cccs2)nc2sc(C)cc2c1=O`: 1.56%. For the compound `CCSc1nnc(NC(=O)CCNS(=O)(=O)c2cc(Br)cnc2N)s1`, the “hERG current change (%, negative = inhibition) at 10uM” value is 0.00778%. Under `CSc1ccc(CN2CCCC(N3CCN(c4ccccc4)CC3)C2)cc1` (centres unmarked) stands -64.2%; under `CCC(=NCCO)c1c(O)n(-c2ccc(Cl)cc2)c(=O)[nH]c1=O`, 15.5%; under `CC(C)CN(C(=O)c1ccc([N+](=O)[O-])s1)c1c(N)n(Cc2ccccc2)c(=O)[nH]c1=O`, 10.3%. The same measure for `O=C(NCC1CC1)c1cc(-c2ccccc2)nn1CC1CC(c2cccnc2)=NO1` (centres unmarked): -25%. With `O=S(=O)(c1ccccc1)N(CC(O)COc1ccccc1)c1ccccc1` (centres unmarked), the “hERG current change (%, negative = inhibition) at 10uM” value is -26.6%. Regarding `O=C(Cc1ccccc1)Nc1cccc(-c2nc3ncccc3o2)c1`, the “hERG current change (%, negative = inhibition) at 10uM” value was 13.6%.

In the case of `CCN1CCN(c2ccc(S(=O)(=O)N3CCCCC3)cc2NC(=O)c2ccccc2)CC1`, the “hERG current change (%, negative = inhibition) at 10uM” value was found to be -46%. With `Cc1ccccc1N=C1N=C(N)c2ccccc21`, the “hERG current change (%, negative = inhibition) at 10uM” value is -2.13%. Under `CCN[C@H]1CN(CCCOC)S(=O)(=O)c2sc(S(N)(=O)=O)cc21` stands 2.51%.

On to `O=C(CCS(=O)(=O)Cc1ccccc1F)NCCCN1CCCCC1`, for which the “hERG current change (%, negative = inhibition) at 10uM” value worked out at 8.31%. Under `NC(=O)CCN1CCN(Cc2nc(C(c3ccccc3)c3ccccc3)no2)CC1` stands -25.6%; under `CCn1cc(CN2CCC(n3nccc3NC(=O)CCCc3ccccc3)CC2)cn1`, -27.3%. Regarding `CC(C)N(C(=O)CSc1ccc(S(=O)(=O)N2CCCCC2)cn1)C(C)C`, the “hERG current change (%, negative = inhibition) at 10uM” value is -15.7%.
